In PubChem BioAssay (NCATS):
Records with an inconclusive call do not appear. Activity calls are given as the source filed them. Unless noted, calls come from the whole dose curve; as a rule, active = well fitted curve in the direction sought with a large enough effect; inconclusive = small, poorly fitted or top-dose-only effect, or another doubt; inactive = no such curve, though single readings can be large; an effect the other way counts as inactive or inconclusive.

How the values were obtained:
[1] = P-glycoprotein substrates identified in KB-8-5-11 adenocarcinoma cell line, qHTS therapeutic library screen (AID 1346987); note: nearly all actives have a fitted effect of over 65% in size
How it was run: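 Luminescence from CellTiter-Glo, read 5 min after addition, quantified survival of KB-8-5-11 (P-gp-overexpressing) cells exposed to compounds for 72 h. AC50 was derived from concentration-response curves.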

[2] = NS1 protein of Zika virus - qHTS assay to identify small molecule inhibitors in human HEK 293 cells (AID 1347053); note: series mostly up to about 46 µM; nearly all actives have a fitted effect of over 55% in size
How it was run: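 Compound-treated (1 h pre-infection) HEK 293 cells infected with ZIKV MR766, MOI = 0.5; after 24 h at 37 C, NS1 read by TR-FRET; data normalized to uninfected and infected controls.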

[3] = qHTS of pediatric cancer cell lines to identify multiple opportunities for drug repurposing: Primary screen for TC32 cells (AID 1347089); note: nearly all actives have a fitted effect of over 60% in size
How it was run: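 In the primary qHTS, MIPE compounds were tested at 11 concentrations (0.78 nM to 46 µM) and NPC compounds at 8 (0.59 nM to 46 µM) on TC32 cells for 48 h. CellTiter-Glo luminescence gave viability.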

[4] = qHTS of pediatric cancer cell lines to identify multiple opportunities for drug repurposing: Primary screen for DAOY cells (AID 1347090); note: series mostly up to about 46 µM; nearly all actives have a fitted effect of over 55% in size
How it was run: (§1)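 Viability measured as metabolically active cells via CellTiter-Glo luminescence following 48 hours of compound exposure, 11-point dilutions in confirmatory testing. 500-1,000 cells/well plated 5 hours before dosing; controls were DMSO and 2.3 µM bortezomib.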

[5] = qHTS of pediatric cancer cell lines to identify multiple opportunities for drug repurposing: Primary screen for SJ-GBM2 cells (AID 1347091)
How it was run: as §1

[6] = qHTS of pediatric cancer cell lines to identify multiple opportunities for drug repurposing: Primary screen for A673 cells (AID 1347092); note: nearly all actives have a fitted effect of over 45% in size
How it was run: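 48 h compound exposure, A673, 500-1,000 cells/well, 37 degrees C/5% CO2. MIPE: 11-point, 0.78 nM-46 µM; NPC: 8-point, 0.59 nM-46 µM (final). Readout CellTiter-Glo luminescence after 15 min RT.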

[7] = qHTS of pediatric cancer cell lines to identify multiple opportunities for drug repurposing: Primary screen for SK-N-MC cells (AID 1347093); note: series mostly up to about 46 µM
How it was run: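 Metabolically active cells were quantified by ATP-dependent luminescence (CellTiter-Glo, 15 min at room temperature) following 48 h treatment. Cells had been plated at 500-1,000 per well and settled for 5 h beforehand.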

[8] = qHTS of pediatric cancer cell lines to identify multiple opportunities for drug repurposing: Primary screen for BT-37 cells (AID 1347094); note: series mostly up to about 57 µM
How it was run: (§2)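 Quantitative HTS format: each compound titrated (MIPE 11 points from 0.78 nM, NPC 8 points from 0.59 nM) onto cells plated 5 hours earlier. After 48 h at 37 degrees C, CellTiter-Glo luminescence was recorded.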

[9] = qHTS of pediatric cancer cell lines to identify multiple opportunities for drug repurposing: Primary screen for NB-EBc1 cells (AID 1347095)
How it was run: as §2

[10] = qHTS of pediatric cancer cell lines to identify multiple opportunities for drug repurposing: Primary screen for U-2 OS cells (AID 1347096); note: nearly all actives have a fitted effect of over 50% in size
How it was run: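 Viability after 48 h compound treatment at 37C, 500-1,000 cells/well, read as ATP luminescence with CellTiter-Glo. Primary screens used 11-point (MIPE, 0.78 nM-46 µM) or 8-point (NPC, 0.59 nM-46 µM) final concentrations; follow-up screens used 11-point dilutions.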

[11] = qHTS of pediatric cancer cell lines to identify multiple opportunities for drug repurposing: Primary screen for Saos-2 cells (AID 1347097); note: nearly all actives have a fitted effect of over 40% in size
How it was run: as §2

[12] = Natriuretic polypeptide receptor (hNpr1) antagonism - Pilot counterscreen GloSensor control cell line (AID 1347045; calls by dose curve; note: series mostly up to about 38 µM)
How it was run: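 Cells were first seeded and incubated overnight at 37C, then loaded with 2% GloSensor substrate for 2 h. Compounds were added for 30 min at room temperature, followed by a baseline read, 50 uM SNP and a final read after 20 min.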

[13] = target: Atrial natriuretic peptide receptor 1 (Homo sapiens) (UniProt P16066); assay: Natriuretic polypeptide receptor (hNpr1) antagonism - Pilot screen (AID 1347049; calls by dose curve;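 note: agonist-evoked cGMP luminescence read 20 min after hNppA addition; series mostly up to about 58 µM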)
Chain of Atrial natriuretic peptide receptor 1 (Homo sapiens) (P16066 whole entry, looked up): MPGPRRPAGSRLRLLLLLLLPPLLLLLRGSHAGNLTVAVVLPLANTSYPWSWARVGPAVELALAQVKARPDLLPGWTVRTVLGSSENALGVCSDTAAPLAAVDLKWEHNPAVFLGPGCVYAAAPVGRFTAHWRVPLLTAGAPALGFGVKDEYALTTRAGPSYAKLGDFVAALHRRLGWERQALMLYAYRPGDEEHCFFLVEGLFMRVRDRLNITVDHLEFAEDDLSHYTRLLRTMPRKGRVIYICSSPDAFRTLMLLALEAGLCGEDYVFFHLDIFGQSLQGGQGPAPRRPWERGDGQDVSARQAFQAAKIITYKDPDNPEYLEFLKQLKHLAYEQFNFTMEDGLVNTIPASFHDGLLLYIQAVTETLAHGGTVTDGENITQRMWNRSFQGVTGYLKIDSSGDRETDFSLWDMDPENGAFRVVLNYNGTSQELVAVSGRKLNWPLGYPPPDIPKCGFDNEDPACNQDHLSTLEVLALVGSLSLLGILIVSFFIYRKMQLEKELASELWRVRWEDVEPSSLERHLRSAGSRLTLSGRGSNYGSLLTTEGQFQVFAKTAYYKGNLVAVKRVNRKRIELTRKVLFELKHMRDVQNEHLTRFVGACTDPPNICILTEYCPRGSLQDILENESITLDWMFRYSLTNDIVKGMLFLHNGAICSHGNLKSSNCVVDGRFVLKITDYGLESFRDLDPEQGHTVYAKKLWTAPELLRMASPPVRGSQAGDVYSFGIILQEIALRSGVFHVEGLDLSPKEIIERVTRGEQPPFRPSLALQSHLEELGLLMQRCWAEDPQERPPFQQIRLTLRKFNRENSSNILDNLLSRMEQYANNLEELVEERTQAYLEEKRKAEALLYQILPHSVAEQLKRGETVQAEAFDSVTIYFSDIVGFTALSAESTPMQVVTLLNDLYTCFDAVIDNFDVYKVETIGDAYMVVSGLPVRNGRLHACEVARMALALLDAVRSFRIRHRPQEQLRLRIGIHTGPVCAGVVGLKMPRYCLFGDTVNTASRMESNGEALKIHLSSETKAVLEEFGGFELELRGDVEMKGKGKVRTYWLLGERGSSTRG
How it was run: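 cGMP-sensor HEK293/hNpr1 cells, 1500/well, plated overnight at 37C. 2% GloSensor reagent, 2 h RT. Compound (23 nL pin transfer) 30 min RT, baseline luminescence pre-read. 0.1 nM hNppA, 20 min RT, post-read.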

[14] = target: Atrial natriuretic peptide receptor 2 (Homo sapiens) (UniProt P20594); assay: Natriuretic polypeptide receptor (hNpr2) antagonism - Pilot subtype selectivity assay (AID 1347050; calls by dose curve)
Chain of Atrial natriuretic peptide receptor 2 (Homo sapiens) (P20594 whole entry, looked up): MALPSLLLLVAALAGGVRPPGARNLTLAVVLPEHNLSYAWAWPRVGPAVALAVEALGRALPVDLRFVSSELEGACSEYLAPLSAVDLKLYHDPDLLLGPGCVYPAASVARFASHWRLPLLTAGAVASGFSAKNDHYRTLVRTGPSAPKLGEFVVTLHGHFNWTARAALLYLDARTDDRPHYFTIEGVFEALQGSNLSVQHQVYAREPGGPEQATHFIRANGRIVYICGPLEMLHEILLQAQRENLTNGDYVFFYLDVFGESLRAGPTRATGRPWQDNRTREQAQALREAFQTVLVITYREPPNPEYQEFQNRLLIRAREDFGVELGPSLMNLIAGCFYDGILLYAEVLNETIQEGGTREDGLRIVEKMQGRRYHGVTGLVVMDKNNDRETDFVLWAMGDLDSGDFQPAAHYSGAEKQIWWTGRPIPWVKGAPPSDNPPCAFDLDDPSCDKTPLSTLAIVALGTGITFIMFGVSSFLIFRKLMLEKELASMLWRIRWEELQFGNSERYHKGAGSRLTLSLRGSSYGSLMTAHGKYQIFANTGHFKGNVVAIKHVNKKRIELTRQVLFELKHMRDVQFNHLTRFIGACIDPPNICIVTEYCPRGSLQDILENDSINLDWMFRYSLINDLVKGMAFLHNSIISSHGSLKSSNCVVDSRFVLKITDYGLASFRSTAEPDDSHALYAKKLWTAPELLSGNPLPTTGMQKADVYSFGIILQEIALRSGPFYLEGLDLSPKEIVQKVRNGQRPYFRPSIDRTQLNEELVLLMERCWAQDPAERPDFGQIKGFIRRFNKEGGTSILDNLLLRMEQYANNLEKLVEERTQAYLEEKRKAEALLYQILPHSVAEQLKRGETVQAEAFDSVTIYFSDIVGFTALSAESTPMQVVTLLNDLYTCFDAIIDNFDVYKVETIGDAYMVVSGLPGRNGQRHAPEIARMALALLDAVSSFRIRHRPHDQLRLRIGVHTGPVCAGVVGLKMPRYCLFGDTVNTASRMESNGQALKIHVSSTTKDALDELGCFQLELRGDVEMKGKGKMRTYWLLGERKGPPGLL
How it was run: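 Luminescence from a genetically encoded cGMP luciferase biosensor in hNpr2-expressing HEK293 cells is read before and 20 min after adding 1 nM hNppC. Test compounds, in interplate 1:5 titrations, are added 30-50 min ahead of the agonist.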

[15] = target: T1, Tyrosine-protein phosphatase non-receptor type substrate 1 (Homo sapiens) + Leukocyte surface antigen CD47 (Homo sapiens) (UniProt P78324+Q08722); assay: CD47-SIRPalpha protein protein interaction - LANCE assay qHTS validation (AID 1347057; active = well fitted curve in the direction sought with a large enough effect in the signal ratio, with a control signal flat, not every such curve was filed as active; the % refers to the signal ratio; note: series mostly up to about 38 µM)
T1 sequence (P78324 whole entry, looked up, the tested form may be a part): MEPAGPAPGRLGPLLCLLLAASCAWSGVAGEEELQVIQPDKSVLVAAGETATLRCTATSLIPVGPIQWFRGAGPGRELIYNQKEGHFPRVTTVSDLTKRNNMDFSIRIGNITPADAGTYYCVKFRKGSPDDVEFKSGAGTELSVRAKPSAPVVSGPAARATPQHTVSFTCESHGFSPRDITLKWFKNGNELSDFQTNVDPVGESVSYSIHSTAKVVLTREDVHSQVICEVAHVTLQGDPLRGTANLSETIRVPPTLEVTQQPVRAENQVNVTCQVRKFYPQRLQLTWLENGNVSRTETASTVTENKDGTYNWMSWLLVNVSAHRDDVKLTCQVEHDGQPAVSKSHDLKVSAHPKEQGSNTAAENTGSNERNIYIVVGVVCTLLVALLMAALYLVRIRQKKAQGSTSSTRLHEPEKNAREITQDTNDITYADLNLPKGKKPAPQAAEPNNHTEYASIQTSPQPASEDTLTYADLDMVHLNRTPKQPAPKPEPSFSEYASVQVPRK
T1 sequence (Q08722 whole entry, looked up, the tested form may be a part): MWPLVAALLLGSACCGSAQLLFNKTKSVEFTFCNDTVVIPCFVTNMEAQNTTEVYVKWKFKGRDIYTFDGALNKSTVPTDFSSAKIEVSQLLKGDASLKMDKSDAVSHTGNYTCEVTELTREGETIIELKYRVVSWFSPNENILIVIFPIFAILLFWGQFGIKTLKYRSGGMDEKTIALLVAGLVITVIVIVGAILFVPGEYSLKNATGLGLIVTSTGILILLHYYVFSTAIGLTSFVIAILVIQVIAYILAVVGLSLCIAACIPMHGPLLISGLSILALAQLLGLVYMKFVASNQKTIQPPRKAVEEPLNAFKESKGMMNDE
How it was run: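 Inhibition of soluble CD47/SIRPalpha ectodomain association by titrated compounds, measured as 665/615 nm time-resolved FRET ratio after sequential 30 min room-temperature incubations.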

[16] = target: T1, Tyrosine-protein phosphatase non-receptor type substrate 1 (Homo sapiens) + Leukocyte surface antigen CD47 (Homo sapiens); assay: CD47-SIRPalpha protein protein interaction - Alpha assay qHTS validation (AID 1347059);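 note: bead proximity luminescence from CD47 binding SIRPalpha after compound preincubation with SIRPalpha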
How it was run: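 SIRPalpha-biotin 25 nM + cpd, 30 min RT, dark; add CD47-His 12.5 nM, 30 min; add Ni-NTA/SAV beads 10 ug/mL, 30 min; AlphaScreen. Buffer PBS pH 7.4 + 0.05% IGEPAL CA-630. Non-biotinylated SIRPalpha as control inhibitor.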

[17] = target: Parathyroid hormone/parathyroid hormone-related peptide receptor (Homo sapiens) (UniProt Q03431); assay: qHTS for PTHR1 Agonists: Optimization Screen against the NCGC LOPAC library (AID 1347079);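 note: GloSensor cAMP luminescence in HEK-293 GP2 cells expressing human PTHR1 with IBMX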
Chain of Parathyroid hormone/parathyroid hormone-related peptide receptor (Homo sapiens) (Q03431 whole entry, looked up): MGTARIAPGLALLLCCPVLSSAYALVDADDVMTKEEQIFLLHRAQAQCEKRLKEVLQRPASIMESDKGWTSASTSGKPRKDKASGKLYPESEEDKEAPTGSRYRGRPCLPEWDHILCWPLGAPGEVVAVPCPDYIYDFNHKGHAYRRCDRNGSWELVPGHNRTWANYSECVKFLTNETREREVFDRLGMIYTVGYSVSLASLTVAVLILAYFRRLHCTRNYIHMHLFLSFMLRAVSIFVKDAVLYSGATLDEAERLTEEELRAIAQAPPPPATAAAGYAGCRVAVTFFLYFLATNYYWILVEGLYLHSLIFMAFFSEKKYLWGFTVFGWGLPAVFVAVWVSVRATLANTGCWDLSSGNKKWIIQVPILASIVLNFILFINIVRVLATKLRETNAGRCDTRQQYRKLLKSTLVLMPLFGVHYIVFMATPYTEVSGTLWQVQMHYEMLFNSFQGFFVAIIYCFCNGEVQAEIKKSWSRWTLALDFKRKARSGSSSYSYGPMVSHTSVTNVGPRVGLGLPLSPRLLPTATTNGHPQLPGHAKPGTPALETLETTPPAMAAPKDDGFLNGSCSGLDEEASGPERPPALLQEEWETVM
How it was run: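 HEK-293 GP2 cells, PTHR1 + GloSensor cAMP; 3000 cells/well, o/n. Luciferin + IBMX 0.5mM each (stock), 1 hr 37C. Cpd titration, 1 hr 37C. Lum after 15 min RT. Ctrl M-PTH(1-15) top 10uM.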

[18] = qHTS of pediatric cancer cell lines to identify multiple opportunities for drug repurposing: Primary screen for SK-N-SH cells (AID 1347098);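 note: DMSO served as neutral control and bortezomib at 2.3 µM as positive control; nearly all actives have a fitted effect of over 65% in size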
How it was run: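 Cells (500-1,000/well) rested 5 h, then received compounds for 48 h; metabolically active cells were measured by CellTiter-Glo luminescence. Final concentrations spanned up to 46 µM (MIPE, 11-point) or 0.59 nM-46 µM (NPC, 8-point) in primary screens, 11-point in follow-ups.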

[19] = target: T1, Tyrosine-protein phosphatase non-receptor type substrate 1 (Homo sapiens) + Leukocyte surface antigen CD47 (Homo sapiens); assay: CD47-SIRPalpha protein protein interaction - HTRF assay qHTS validation (AID 1347058; active = well fitted curve in the direction sought with a large enough effect in the signal ratio, not every such curve was filed as active; the % refers to the signal ratio; note: series mostly up to about 38 µM)
How it was run: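 Soluble extracellular domains (6His-CD47, Avi-tag-biotinylated SIRPalpha) in PBS pH 7.4 with 0.05% IGEPAL CA-630. Compounds were preincubated 30 min at RT with CD47 and anti-His-Eu, then SIRPalpha and SAV-XL665 were added. TR-FRET 665/615 ratio.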

[20] = P-glycoprotein substrates identified in KB-3-1 adenocarcinoma cell line, qHTS therapeutic library screen (AID 1346986); details: KB-3-1 parental cells viability, CellTiter-Glo, 72 h; note: nearly all actives have a fitted effect of over 60% in size
How it was run: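 In 1536-well format, 500 cells/well received pinned compound titrations and were incubated 72 h, 5% CO2. Viability was read by CellTiter-Glo; cytotoxic if AC50 < 10 uM and efficacy >50%.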

Measured: Potency

Cc1ccc(S(=O)(=O)NC(=O)NC2CCCC2)cc1
inactive: [1] | [2] | [3] | [4] | [5] | [6] | [7] | [8] | [9] | [10] | [11]

C=C[C@@]1(C)CC(=O)[C@]2(O)[C@@]3(C)[C@@H](O)CCC(C)(C)[C@@H]3[C@H](O)[C@H](OC(C)=O)[C@@]2(C)O1
inactive: [1] | [2] | [3] | [4] | [5] | [6] | [7] | [8] | [9] | [10] | [11]

NC(N)=NCc1cccc(I)c1
inactive: [1] | [12] | [13] | [14] | [2] | [15] | [16] | [17]

CCN1CCN(C(=O)N[C@@H](C(=O)N[C@@H]2C(=O)N3C(C(=O)O)=C(CSc4nnnn4C)CS[C@H]23)c2ccc(O)cc2)C(=O)C1=O
inactive: [1] | [2] | [3] | [4] | [5] | [6] | [7] | [8] | [9] | [10] | [11]

CC(C)Cc1ccc(CC(=O)O)cc1
inactive: [1] | [2] | [3] | [4] | [5] | [6] | [7] | [8] | [9] | [10] | [11]

CC(=O)O[C@H]1C[C@@H]2CC[C@@H]3[C@H](CC[C@@]4(C)[C@H]3C[C@H]([N+]3(C)CCCCC3)[C@@H]4OC(C)=O)[C@@]2(C)C[C@@H]1N1CCCCC1
not listed: [12] | [13] | [14] | [15] | [16] | [17] | [19] | [20]
inactive: all other assays above

CCN(CC)CCOC(=O)C1(c2ccccc2)CCCC1
inactive: [1] | [2] | [3] | [4] | [5] | [6] | [7] | [8] | [9] | [10]

CCOC(=O)[C@H](CCc1ccccc1)N[C@@H](C)C(=O)N1[C@H](C(=O)O)C[C@H]2CCCC[C@@H]21
inactive: [1] | [12] | [13] | [14] | [15] | [19] | [16] | [17]

COc1cc(C(=O)N2CCCCCCC2)cc(OC)c1OC
inactive: [1] | [2] | [3] | [4] | [5] | [6] | [7] | [8] | [9] | [10] | [11]

NS(=O)(=O)c1cc(C(=O)O)cc(N2CCCC2)c1Oc1ccccc1
not listed: [12] | [13] | [14] | [15] | [16] | [17] | [19] | [20]
inactive: all other assays above

CN=C(N)NCCC[C@H](N)C(=O)O
inactive: [1] | [12] | [13] | [14] | [2] | [15] | [19] | [16] | [17]

CNCCc1ccccn1
inactive: [1] | [2] | [3] | [4] | [5] | [6] | [7] | [8] | [9] | [10]

NS(=O)(=O)c1cc2c(cc1Cl)NC(CC1CCCC1)NS2(=O)=O (configuration not stated)
not listed: [12] | [13] | [14] | [15] | [16] | [17] | [19] | [20]
inactive: all other assays above

C[N+]1(C)CCC(=C(c2ccccc2)c2ccccc2)CC1
not listed: [12] | [13] | [14] | [15] | [16] | [17] | [19] | [20]
inactive: all other assays above

CCCCN=C(N)N=C(N)N
inactive: [20] | [1] | [3] | [4] | [5] | [7] | [8] | [9] | [10] | [11] | [18]

OC[C@H]1O[C@@H](Oc2ccc(O)cc2)[C@H](O)[C@@H](O)[C@@H]1O
inactive: [1] | [2] | [3] | [4] | [5] | [6] | [7] | [8] | [9] | [10]

C/C=C/c1ccc(O)c(OC)c1
not listed: [12] | [13] | [14] | [15] | [16] | [17] | [19] | [20]
inactive: all other assays above

CC(C)CCCC(C)N (configuration not stated)
not listed: [12] | [13] | [14] | [15] | [16] | [17] | [19] | [20]
inactive: all other assays above

C=CCN1CCc2nc(N)sc2CC1
inactive: [1] | [2] | [3] | [4] | [5] | [6] | [7] | [8] | [9] | [10] | [18]

CC(C)(C)NCC(O)COc1cccc2c1C[C@H](O)[C@H](O)C2 (some centres not stated)
not listed: [12] | [13] | [14] | [15] | [16] | [17] | [19] | [20]
inactive: all other assays above

O=C(O)CCNC(=O)c1ccccc1
inactive: [1] | [2] | [3] | [4] | [5] | [6] | [7] | [8] | [9] | [10] | [18]
